Experimental data from the supplement of paper PMC13380429.

Experiments:
[1] = system: Vero E6 infected with SARS-CoV-2; assay: morphology score (similarity to uninfected cells); higher = more like uninfected cells; conditions: 24 h
[2] = system: Vero E6 infected with SARS-CoV-2; assay: SARS-CoV-2 infection rate relative to infected DMSO; higher = more infection, active = 60 or less; conditions: 24 h

Compound | morphology score [1] | SARS-CoV-2 infection rate [2]
CCN(CC)CCOC(=O)C1(c2ccccc2)CCCC1 [caramiphen] (10 µM) | 0.145 | 95.5% (inactive)
COc1ccc(-c2nc3cc(C4=NNC(=O)CC4C)ccc3[nH]2)cc1 (centres undefined) [pimobendan] (10 µM) | 0.129 | 94% (inactive)
CCOc1ccc(-c2ccc(Cn3c(CC(C)(C)C(=O)O)c(SC(C)(C)C)c4cc(OCc5ccc(C)cn5)ccc43)cc2)cn1 (0.833333 µM) | 0.228 | 118% (inactive)
C(#Cc1nc2ncccc2nc1OCCN1CCCC1)c1ccccc1 (0.833333 µM) | 0.0988 | 86% (inactive)
CCOC(=O)[C@@]1(CCCCCCOc2ccc(Cl)cc2)CO1 [etomoxir] (10 µM) | -0.0546 | 109% (inactive)
C/N=C(/NC#N)NCCSCc1csc(NC(=N)N)n1 [tiotidine] (10 µM) | 0.11 | 98% (inactive)
CC[N+](CC)(CC)CCC(O)(c1ccccc1)C1CCCCC1 (centres undefined) [tridihexethyl] (10 µM) | -0.09 | 110% (inactive)
CC(C)[C@@H](CN1CC[C@@](C)(c2cccc(O)c2)[C@@H](C)C1)NC(=O)[C@H]1Cc2ccc(O)cc2CN1 (10 µM) | -0.0336 | 99.5% (inactive)
COc1cccc(-c2ccc([C@@H](Oc3cc(-c4ccc(C[C@H](N)C(=O)O)cc4)nc(N)n3)C(F)(F)F)cc2)c1 (10 µM) | 0.0975 | 102% (inactive)
Cc1c(N)c(=O)n(-c2ccccc2)n1C [ampyrone] (10 µM) | -0.0355 | 113% (inactive)
O=C(CNC(=O)c1ccc(Cl)cc1)NO [benurestat] (10 µM) | 0.153 | 114% (inactive)
CC(C)C[C@@H](NC(=O)[C@H](C)NC(=O)CNC(=O)[C@@H](NC=O)C(C)C)C(=O)N[C@@H](C)C(=O)N[C@@H](C(=O)N[C@H](C(=O)N[C@@H](C(=O)N[C@@H](Cc1c[nH]c2ccccc12)C(=O)N[C@H](CC(C)C)C(=O)N[C@@H](Cc1c[nH]c2ccccc12)C(=O)N[C@H](CC(C)C)C(=O)N[C@@H](Cc1c[nH]c2ccccc12)C(=O)N[C@H](CC(C)C)C(=O)N[C@@H](Cc1c[nH]c2ccccc12)C(=O)NCCO)C(C)C)C(C)C)C(C)C [gramicidin] (10 µM) | -0.258 | 100% (inactive)
CC(C)N[C@H]1CCn2c(=O)[nH]c3cccc(c32)[C@@H]1O [zilpaterol] (10 µM) | 0.19 | 106% (inactive)
Cn1c(=O)cnn(CCCCN2CCN(c3ncccn3)CC2)c1=O (10 µM) | -0.0383 | 115% (inactive)
c1cnc2cc3c(cc2n1)[C@@H]1CNC[C@H]3C1 [varenicline] (10 µM) | -0.0409 | 101% (inactive)
CCC[C@H](NC(=O)/C(C#N)=C/c1cccc(Br)n1)c1ccccc1 (0.833333 µM) | 0.143 | 108% (inactive)
Cc1[nH]c2ccc(Cl)cc2c1C1=CCNCC1 (10 µM) | 0.432 | 76% (inactive)
CC(C)c1cc(CNc2nc(Nc3cc(C4CC4)[nH]n3)cc(N3CCN(C)CC3)n2)on1 (10 µM) | -0.0949 | 112% (inactive)
C[N+]1(C)CCc2cc3c(cc2[C@H]1[C@@H]1OC(=O)c2c1ccc1c2OCO1)OCO3 [bicuculline-methochloride-(-)] (10 µM) | -0.156 | 110% (inactive)
O=C(O)c1nc(=O)[nH]c(=O)[nH]1 [oxonic-acid] (10 µM) | -0.0587 | 115% (inactive)
O=C(O)Cc1ccc(OCCNC[C@H](O)c2ccccc2)cc1 (10 µM) | -0.102 | 106% (inactive)
CC(=O)NO [acetohydroxamic-acid] (10 µM) | -0.0513 | 106% (inactive)
O=C1c2ccccc2C(=O)C1c1ccc(Cl)cc1 [chlorindione] (10 µM) | 0.011 | 102% (inactive)
Cc1nc(Nc2n[nH]c3c2CN(C(=O)N[C@H](CN(C)C)c2ccccc2)C3(C)C)c2sccc2n1 (10 µM) | -0.232 | 111% (inactive)
Cc1nc(NC(=O)N2CCC[C@H]2C(N)=O)sc1-c1ccnc(C(C)(C)C(F)(F)F)c1 [alpelisib] (10 µM) | 0.0577 | 113% (inactive)
Cc1cc(C)c(/C=C2\C(=O)Nc3ccccc32)[nH]1 [semaxanib] (10 µM) | 0.208 | 96% (inactive)
CN(C)CCCOc1nn(Cc2ccccc2)c2ccccc12 [benzydamine] (10 µM) | 0.4 | 70.5% (inactive)
